In ChEMBL document CHEMBL3988442, “University of Dundee, Small-Polar-MMV Screening Library” (2021):
For some of these results: Potency and affinity values are given separately.

What was measured:
Parameters in all cases: scale not given: direction of the effect not stated beside the values
[1] = biological target: Protein translocase subunit SecA (Escherichia coli (strain K12)) (UniProt P10408); experiment: Assay to Identify E. coli SecA ATPase Inhibitors; assay type: functional; details: 30 µM
[2] = biological target: T1, Ubiquitin-activating enzyme e1, putative (Leishmania donovani (strain BPK282A1)) (UniProt E9BSI1); experiment: Leishmania donovani Ubiquitin Activating Enzyme (LdE1); assay type: functional; details: 30 µM
T1 sequence (whole entry): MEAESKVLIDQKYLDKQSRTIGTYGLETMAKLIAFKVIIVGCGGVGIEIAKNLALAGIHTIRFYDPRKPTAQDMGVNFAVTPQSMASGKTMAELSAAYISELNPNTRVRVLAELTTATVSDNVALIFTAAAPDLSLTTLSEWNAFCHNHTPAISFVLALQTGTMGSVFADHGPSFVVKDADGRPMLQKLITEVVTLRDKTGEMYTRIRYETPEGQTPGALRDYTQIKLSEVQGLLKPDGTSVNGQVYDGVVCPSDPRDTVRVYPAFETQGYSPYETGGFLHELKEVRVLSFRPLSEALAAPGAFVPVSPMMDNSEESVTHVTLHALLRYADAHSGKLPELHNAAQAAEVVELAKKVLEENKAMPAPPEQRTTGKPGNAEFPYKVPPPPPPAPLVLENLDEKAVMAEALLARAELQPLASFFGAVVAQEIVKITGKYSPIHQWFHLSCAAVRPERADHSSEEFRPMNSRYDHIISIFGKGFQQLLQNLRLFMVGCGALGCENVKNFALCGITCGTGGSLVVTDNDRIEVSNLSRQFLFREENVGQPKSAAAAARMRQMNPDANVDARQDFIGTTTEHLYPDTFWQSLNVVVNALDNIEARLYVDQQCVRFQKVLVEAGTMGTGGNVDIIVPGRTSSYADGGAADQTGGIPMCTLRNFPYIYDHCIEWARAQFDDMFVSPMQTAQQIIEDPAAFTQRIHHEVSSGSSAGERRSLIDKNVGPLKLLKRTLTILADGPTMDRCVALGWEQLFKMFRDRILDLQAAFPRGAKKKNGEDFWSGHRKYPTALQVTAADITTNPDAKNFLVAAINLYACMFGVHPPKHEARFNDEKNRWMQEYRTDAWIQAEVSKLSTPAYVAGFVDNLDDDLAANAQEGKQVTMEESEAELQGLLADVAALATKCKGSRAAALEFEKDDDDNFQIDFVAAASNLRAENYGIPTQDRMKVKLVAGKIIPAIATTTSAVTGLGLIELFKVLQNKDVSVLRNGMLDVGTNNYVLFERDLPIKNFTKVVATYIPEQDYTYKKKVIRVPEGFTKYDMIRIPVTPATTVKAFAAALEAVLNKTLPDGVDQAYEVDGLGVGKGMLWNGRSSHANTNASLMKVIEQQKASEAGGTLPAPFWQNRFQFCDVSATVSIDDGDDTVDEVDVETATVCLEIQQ

[3] = biological target: AMP-activated protein kinase, AMPK (Homo sapiens) (UniProt P54646+O43741+P54619+Q9UGJ0+Q9Y478+Q13131+Q9UGI9); experiment: AMP-dependent Kinase enzyme assay. An in vitro enzyme assay that detects ADP turnover that is directly proportional to AMPK activity. This uses naive AMPK that is activated during the assay with MK-8722; assay type: functional; details: 30 µM
[4] = biological target: Sialic acid-binding Ig-like lectin 9 (Homo sapiens) (UniProt Q9Y336); experiment: Hs-Siglec9 ALPHAscreen SOP 20170721; details: 10 µM
Trypanosoma cruzi = experiment: Trypanosoma cruzi phosphomannomutase and mannose-1-phosphate guanylyltransferase assay; assay type: functional; details: 10 µM
[5] = biological target: T2, Arginase-2, mitochondrial (Homo sapiens) (UniProt P78540); experiment: in vitro enzyme assay to detect the production of urea directly proportional to the activity of Arginase II; assay type: functional; details: 33.3 µM; note: in the data most compounds retested in dose-response had high values
T2 sequence (whole entry): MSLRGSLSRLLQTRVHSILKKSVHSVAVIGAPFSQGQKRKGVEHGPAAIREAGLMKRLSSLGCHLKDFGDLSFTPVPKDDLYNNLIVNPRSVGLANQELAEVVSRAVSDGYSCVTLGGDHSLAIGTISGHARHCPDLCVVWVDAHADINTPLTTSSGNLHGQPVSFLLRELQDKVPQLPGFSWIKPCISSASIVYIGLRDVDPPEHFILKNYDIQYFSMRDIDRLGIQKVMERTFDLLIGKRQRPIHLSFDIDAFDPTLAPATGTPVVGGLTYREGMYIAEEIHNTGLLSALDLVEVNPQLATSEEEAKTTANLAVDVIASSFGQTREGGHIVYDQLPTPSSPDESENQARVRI

[6] = biological target: T3, Proteasome subunit beta (Trypanosoma cruzi) (UniProt O96673); experiment: Trypanosoma cruzi proteasome chymotrypsin-like activity (TcProtChymo) assay.; note: in the data most compounds retested in dose-response had high values; assay type: functional; details: 9.37 µM
T3 sequence (whole entry): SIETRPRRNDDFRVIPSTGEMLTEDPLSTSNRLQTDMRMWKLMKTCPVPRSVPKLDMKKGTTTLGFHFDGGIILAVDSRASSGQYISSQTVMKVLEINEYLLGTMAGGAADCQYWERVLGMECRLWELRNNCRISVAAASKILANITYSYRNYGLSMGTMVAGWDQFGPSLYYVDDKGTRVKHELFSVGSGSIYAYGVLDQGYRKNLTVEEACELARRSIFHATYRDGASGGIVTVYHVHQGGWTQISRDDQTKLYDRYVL

Homo sapiens = organism: Homo sapiens; experiment: To identify inhibition of the IFN signalling (Jak-Stat) pathway via expression of an eGFP reporter gene under the control of an IFN-stimulated response element (ISRE) containing MxA promoter.; assay type: functional; details: 30 µM
[7] = biological target: T4, Tyrosyl-tRNA synthetase, putative (Trypanosoma cruzi (strain CL Brener)) (UniProt Q4DSP6); experiment: Trypanosoma cruzi tyrosyl tRNA synthetase (TcYRS) _High Tyrosine SOP; assay type: functional; details: 30 µM; note: in the data most compounds retested in dose-response had high values
T4 sequence (whole entry): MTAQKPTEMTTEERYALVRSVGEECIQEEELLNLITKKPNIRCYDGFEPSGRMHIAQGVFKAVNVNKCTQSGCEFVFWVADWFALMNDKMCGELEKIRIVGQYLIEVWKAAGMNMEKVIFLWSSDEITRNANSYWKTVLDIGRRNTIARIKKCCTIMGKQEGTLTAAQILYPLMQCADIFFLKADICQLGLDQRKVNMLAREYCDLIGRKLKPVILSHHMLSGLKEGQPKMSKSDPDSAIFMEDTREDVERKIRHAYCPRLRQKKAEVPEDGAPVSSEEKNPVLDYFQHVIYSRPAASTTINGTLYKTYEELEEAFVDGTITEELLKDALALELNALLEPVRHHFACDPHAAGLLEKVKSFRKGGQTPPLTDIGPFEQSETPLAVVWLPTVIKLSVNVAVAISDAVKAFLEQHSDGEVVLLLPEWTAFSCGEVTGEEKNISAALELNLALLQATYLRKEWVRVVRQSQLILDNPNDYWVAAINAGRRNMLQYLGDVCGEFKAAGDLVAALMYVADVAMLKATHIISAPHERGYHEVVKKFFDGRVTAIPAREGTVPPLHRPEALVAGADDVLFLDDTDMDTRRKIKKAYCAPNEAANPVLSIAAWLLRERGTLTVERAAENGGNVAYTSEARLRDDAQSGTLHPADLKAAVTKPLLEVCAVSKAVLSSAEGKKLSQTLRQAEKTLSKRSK

[8] = biological target: T4, Tyrosyl-tRNA synthetase, putative (Trypanosoma cruzi (strain CL Brener)); experiment: Trypanosoma cruzi tyrosyl tRNA synthetase (TcYRS) SOP; assay type: functional; details: 30 µM
[9] = biological target: Chromo domain-containing protein 1 (Saccharomyces cerevisiae (strain ATCC 204508 / S288c) (Baker's yeast)) (UniProt P32657); experiment: ScCHD-1 Enzyme Inhibition Assay; assay type: functional; details: 30 µM; note: in the data most compounds retested in dose-response had high values
Sequence of Chromo domain-containing protein 1 (Saccharomyces cerevisiae (strain ATCC 204508 / S288c) (Baker's yeast)) (P32657 whole entry, the tested form may be a part): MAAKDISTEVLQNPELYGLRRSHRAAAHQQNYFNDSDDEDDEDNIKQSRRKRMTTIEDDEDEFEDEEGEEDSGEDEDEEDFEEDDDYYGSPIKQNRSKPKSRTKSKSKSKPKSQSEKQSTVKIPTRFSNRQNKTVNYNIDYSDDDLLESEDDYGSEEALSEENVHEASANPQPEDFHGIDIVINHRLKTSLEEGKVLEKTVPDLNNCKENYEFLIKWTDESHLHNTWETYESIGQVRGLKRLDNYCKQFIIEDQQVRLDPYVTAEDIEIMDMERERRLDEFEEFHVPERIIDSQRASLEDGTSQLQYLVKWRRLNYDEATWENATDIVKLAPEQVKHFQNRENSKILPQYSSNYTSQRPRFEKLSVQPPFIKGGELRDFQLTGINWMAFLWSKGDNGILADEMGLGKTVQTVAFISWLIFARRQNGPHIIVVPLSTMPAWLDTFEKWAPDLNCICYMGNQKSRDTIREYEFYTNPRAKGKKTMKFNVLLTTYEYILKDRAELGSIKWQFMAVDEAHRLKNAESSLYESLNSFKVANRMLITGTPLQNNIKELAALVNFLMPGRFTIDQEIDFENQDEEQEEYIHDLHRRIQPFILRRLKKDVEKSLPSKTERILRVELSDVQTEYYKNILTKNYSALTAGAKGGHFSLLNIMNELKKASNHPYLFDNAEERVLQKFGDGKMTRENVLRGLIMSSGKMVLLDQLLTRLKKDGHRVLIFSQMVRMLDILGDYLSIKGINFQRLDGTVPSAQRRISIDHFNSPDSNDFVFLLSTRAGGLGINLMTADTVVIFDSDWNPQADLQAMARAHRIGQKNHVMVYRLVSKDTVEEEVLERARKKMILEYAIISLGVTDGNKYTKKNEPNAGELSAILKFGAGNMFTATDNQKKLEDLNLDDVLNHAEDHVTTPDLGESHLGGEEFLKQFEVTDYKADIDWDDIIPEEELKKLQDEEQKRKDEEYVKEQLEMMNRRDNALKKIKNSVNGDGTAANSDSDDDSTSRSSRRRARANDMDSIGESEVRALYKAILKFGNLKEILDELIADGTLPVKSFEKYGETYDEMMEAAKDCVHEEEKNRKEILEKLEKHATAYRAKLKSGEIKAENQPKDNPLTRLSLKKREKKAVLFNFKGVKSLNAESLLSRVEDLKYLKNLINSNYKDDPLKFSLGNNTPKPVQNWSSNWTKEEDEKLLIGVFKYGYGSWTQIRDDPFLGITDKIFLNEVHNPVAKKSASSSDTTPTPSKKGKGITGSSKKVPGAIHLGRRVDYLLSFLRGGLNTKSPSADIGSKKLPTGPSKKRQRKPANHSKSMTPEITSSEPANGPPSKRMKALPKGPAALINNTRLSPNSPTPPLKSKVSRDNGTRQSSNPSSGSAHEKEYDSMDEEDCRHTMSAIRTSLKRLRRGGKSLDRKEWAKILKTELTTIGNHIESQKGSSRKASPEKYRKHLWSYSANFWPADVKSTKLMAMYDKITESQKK

Sequence of Sialic acid-binding Ig-like lectin 9 (Homo sapiens) (Q9Y336 whole entry): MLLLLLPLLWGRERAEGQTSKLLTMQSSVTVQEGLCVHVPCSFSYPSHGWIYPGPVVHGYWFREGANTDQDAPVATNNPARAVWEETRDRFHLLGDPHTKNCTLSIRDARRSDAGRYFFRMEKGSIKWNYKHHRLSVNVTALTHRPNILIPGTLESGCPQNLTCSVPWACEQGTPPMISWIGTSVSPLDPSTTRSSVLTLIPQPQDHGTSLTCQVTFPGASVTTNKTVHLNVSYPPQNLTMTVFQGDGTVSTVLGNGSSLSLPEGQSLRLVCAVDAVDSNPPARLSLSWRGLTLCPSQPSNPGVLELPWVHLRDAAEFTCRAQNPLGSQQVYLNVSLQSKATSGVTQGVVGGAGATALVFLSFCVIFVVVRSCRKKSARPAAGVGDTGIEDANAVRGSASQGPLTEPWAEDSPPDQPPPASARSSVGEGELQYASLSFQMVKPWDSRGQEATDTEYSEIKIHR
Sequence of Protein translocase subunit SecA (Escherichia coli (strain K12)) (P10408 whole entry): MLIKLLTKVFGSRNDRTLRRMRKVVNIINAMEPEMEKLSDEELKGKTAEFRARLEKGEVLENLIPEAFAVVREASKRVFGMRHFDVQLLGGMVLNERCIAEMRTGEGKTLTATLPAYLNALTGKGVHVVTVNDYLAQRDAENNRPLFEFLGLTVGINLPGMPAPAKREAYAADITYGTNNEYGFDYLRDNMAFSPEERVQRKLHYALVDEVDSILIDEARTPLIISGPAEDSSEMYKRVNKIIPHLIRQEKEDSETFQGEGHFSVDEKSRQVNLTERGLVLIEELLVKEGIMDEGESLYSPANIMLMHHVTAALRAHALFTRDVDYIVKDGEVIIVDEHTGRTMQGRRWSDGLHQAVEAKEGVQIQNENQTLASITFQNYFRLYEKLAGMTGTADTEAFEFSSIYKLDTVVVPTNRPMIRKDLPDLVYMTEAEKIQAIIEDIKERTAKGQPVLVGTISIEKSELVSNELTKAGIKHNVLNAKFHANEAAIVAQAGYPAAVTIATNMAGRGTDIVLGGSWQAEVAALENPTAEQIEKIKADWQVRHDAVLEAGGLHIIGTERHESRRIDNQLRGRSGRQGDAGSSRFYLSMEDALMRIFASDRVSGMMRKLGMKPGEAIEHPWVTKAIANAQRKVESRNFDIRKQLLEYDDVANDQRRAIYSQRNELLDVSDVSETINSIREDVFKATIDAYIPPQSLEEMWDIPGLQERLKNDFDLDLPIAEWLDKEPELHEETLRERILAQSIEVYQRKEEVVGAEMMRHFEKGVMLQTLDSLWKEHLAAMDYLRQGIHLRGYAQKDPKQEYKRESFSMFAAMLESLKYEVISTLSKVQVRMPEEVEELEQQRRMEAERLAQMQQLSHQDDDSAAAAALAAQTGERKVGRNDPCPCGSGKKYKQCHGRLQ

| Structure (SMILES) | Percent Effect [1] [%] | Percent Effect [2] [%] | Percent Effect [3] [%] | Percent Effect [4] [%] | Percent Effect (Trypanosoma cruzi) [%] | Percent Effect [5] [%] | Percent Effect [6] [%] | Percent Effect (Homo sapiens) [%] | Percent Effect [7] [%] | Percent Effect [8] [%] | Percent Effect [9] [%] |
| --- | --- | --- | --- | --- | --- | --- | --- | --- | --- | --- | --- |
| Cc1ccc(CN(CCCn2ccnc2)Cc2c[nH]cn2)s1 | -8.11 | 9.46 | -4.5 | 6 | 0 | 1.62 | 11.4 | 9.27 | 9.68 | 14.3 | -25.7 |
| CN1CC(=O)N(c2ccccc2)CC12CCN(Cc1cccnc1)C2 (configuration not stated) | -2.77 | 0 | 0.129 | 2.38 | -0.397 | 2 | 5.74 | 3.56 | 4.17 | 1.24 | 5.73 |
| Cc1ncsc1-c1nnc(C2CCN(Cc3ccc(F)cc3)CC2)o1 | -0.551 | -4.05 | 20 | -0.16 | 1.19 | -0.696 | 1.25 | -6.87 | 0 | -6.49 | -19.5 |
| Cc1nccn1C1CCCN(C(=O)c2cc3ccccc3[nH]2)C1 (configuration not stated) | -6.7 | 2.53 | -10.1 | 1.72 | -2.74 | 0.76 | -4.83 | 27.9 | -2.46 | -3.8 | -6.65 |
| Cc1ncsc1C(=O)N(C)Cc1ccncc1 | -4.37 | 10.5 | 3 | -5.42 | -6.58 | -2.68 | 16 | 23.6 | 1.47 | -7.32 | -6 |
| CCc1nc(CN2CCCN(c3nccs3)CC2)no1 | -2.88 | 15.6 | -3.3 | -7.59 | -3.93 | 1.78 | 12.5 | 26.3 | 3.88 | 9.76 | -8.02 |
| CCc1nc(C)c(C(=O)NCCNc2ncccn2)s1 | -4.61 | 15.8 | -1.87 | -4.05 | -2.52 | 0 | 2.28 | -2.51 | 9.36 | 16.1 | -3.7 |
| CNS(=O)(=O)c1cccc(C(C)NCc2cccc(OC)c2)c1 (configuration not stated) | -3.08 | -5.41 | 4.16 | -2.94 | -4.3 | -0.417 | 4.31 | 11.2 | 0 | -8.54 | -3.26 |
| O=C(CCNS(=O)(=O)c1ccccc1)NCc1ccoc1 | -5.05 | 5.33 | -0.901 | 7.78 | 7.11 | -0.521 | 12 | 12.9 | 8.2 | 16.1 | -4.93 |
| O=S(=O)(NC1=NCN(CCc2cccs2)CN1)c1ccc(F)cc1 | 1.07 | 4 | 3.26 | 4.09 | -4.91 | -7.57 | 14.1 | -6.32 | 5.29 | 10.3 | -10.7 |
| Cn1cc(CN2CCN(Cc3nccn3C)CC2)cn1 | 1.49 | 10.8 | 7.76 | -5.51 | -8.31 | -1.24 | 7.12 | 43.3 | 0 | 1.24 | -4.77 |
| Cc1nc(C)n(CC2CN(Cc3cccnc3)CCO2)n1 (configuration not stated) | -3.52 | 21.1 | -7.06 | -5.07 | -2.33 | 2.52 | 6.85 | -13.4 | 9.36 | 23.5 | -5.32 |
| O=C(NCC1CCOCC1)[C@H]1C[C@@H]2CCN(Cc3ccncc3)C[C@@H]2O1 | -1.48 | -2.67 | -3.45 | 1.78 | 3.28 | -1.25 | 14 | -16.5 | 1.04 | 7.5 | -5.98 |
| C=C(C)CN(Cc1cccc(O)c1)C1CCC(O)CC1 (configuration not stated) | -4.6 | 5.41 | -0.588 | 6.05 | -2.64 | -0.248 | 6.44 | -11.6 | 2.15 | 6.17 | -4.17 |
| CC(C)N1CCC(NCc2cccnc2N(C)Cc2ccccc2)CC1 | -6.5 | 5.33 | -5.44 | 0.0952 | 0.0974 | 1.04 | 4.01 | -2.28 | 1.64 | 6.17 | -5.77 |
| Cc1cc(-c2cnc(N3CCNC(=O)C3)nc2-c2cccnc2C)on1 | -2.87 | 8 | 5.98 | 8.08 | 1.97 | -2.1 | 7.49 | 1.83 | 5.32 | 11.5 | -10.5 |
| CCc1noc(C)c1C(=O)N(C)Cc1ncc(C)c(OC)c1C | -5.87 | 10.4 | 5.05 | -5.08 | 6.76 | 2.32 | 7.36 | 7.84 | 8.57 | 18.8 | -14.6 |
